Cdc25B block: human M-phase inducer phosphatase 2 inhibition | P30305 | recombinant Cdc25B, OMFP fluorescence Ex485/Em525 | inhibition, %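 (compounds tested at 10 µM final in the well)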 | 65,000 tested, 0.1% active | AID 368; in the data active = inhibition above about 50%
BAP1 block: human BAP1 deubiquitinase inhibition; Q92560; recombinant BAP1, Ub-AMC hydrolysis fluorescence kinetic; hits give low values; calls only at 20 µM; 72,000 tested, 0.48% active; AID 436;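 active = activity remaining at or below 50% of control, provided the compound also passes the data quality filters; inactive = the rest, including low values that fail the filters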;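 note: 100% = DMSO wells rate and 0% = substrate alone blank rate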
TNAP act DEA: activates human TNAP at intermediate phosphate acceptor concentration | P05186 | activation factor at 20 µM | 64,000 tested, under 10 active | purified TNAP, CDP-star luminescence, 100 mM DEA, 30 min; hits give high values; scale: 0 levamisole-inhibited, 1 vehicle-only enzyme;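 active = activation factor of at least 2 at 20 µM, relative to controls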
Ec RNAP inh: Escherichia coli RNA polymerase inhibition. 62,000 tested, 0.2% active. P0A8V2. E. coli RNA polymerase, fluorescence transcription assay. AID 559. inhibition, %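 (tested at 10 µM)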; in the data active = inhibition above about 20%;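 note: 0% = enzyme without compound and 100% = no enzyme blank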
HePTP inh: human HePTP phosphatase inhibition; recombinant HePTP phosphatase activity, OD absorbance; inhibition, % at 20 µM; 110,000 tested, 0.64% active; in the data active = inhibition above about 50%;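 note: plate controls were vehicle for no effect and reference inhibitor for full effect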
Target sequence (P35236 whole entry, looked up): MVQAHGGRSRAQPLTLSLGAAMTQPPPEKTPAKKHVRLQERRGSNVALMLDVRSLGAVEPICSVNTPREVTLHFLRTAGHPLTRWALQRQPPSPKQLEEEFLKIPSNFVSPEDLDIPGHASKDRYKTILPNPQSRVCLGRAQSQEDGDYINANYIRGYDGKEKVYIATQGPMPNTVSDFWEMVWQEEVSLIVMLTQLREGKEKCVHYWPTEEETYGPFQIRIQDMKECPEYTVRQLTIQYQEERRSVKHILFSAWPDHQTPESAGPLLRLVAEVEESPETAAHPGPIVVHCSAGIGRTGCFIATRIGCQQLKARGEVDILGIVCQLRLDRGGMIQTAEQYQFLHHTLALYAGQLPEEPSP
DUSP1 inh: blocks human MKP-1 phosphatase activity; inhibition, %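 (compounds tested at a single concentration somewhere between 10 and 100 µM)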; P28562; 65,000 tested, 0.15% active; recombinant MKP-1, OMFP hydrolysis fluorescence;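 active = inhibition above about 50%, limit read from the data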;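 note: 0% = DMSO max control wells and 100% = wells with enzyme stopped by NaOH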
Starred values were filed as active, the others as inactive; i = inactive; · = no result given. Most compounds without a hit are left out; they make up all but 1% or so of the library.

SMILES	Cdc25B block	BAP1 block	TNAP act DEA	Ec RNAP inh	HePTP inh	DUSP1 inh
Cc1ccc(C)n1-c1ccc(C(=O)O)c(O)c1	·	·	·	·	103*	·
CC(C)(C)c1ccc(Oc2c(C(F)(F)F)oc3cc(OCC(N)=O)ccc3c2=O)cc1	·	·	·	·	6	·
[O-][n+]1cc(O)c(Br)c2ccccc21	·	·	·	·	-18	·
O=C(/C=C/c1ccco1)NCCCCNC(=O)/C=C/c1ccco1	·	·	·	·	103*	·
CCOc1cc(/C=C2\SC(=S)NC2=O)ccc1OCc1c(C)no[n+]1[O-]	·	·	·	·	102*	·
O=C(O)c1ccc(N/C(=N\S(=O)(=O)c2ccccc2)c2ccccc2)cc1	·	·	·	·	-5	·
Cc1ccc(CN2CCN(/N=C/C=C\c3ccco3)CC2)cc1	·	·	·	·	103*	·
COC(=O)c1ccc(C(=O)Nc2cc(Cl)ccc2Cl)cc1NC(=O)C(C)Oc1ccccc1 (stereo not drawn)	·	·	·	·	66*	·
CCOC(=O)c1c(-c2ccc(OC)cc2)csc1NC(=O)C1CC=CCC1C(=O)O (stereo not drawn)	·	·	·	·	105*	·
COc1ccccc1N1C(=O)NC(=O)/C(=C/c2ccc(Br)s2)C1=O	·	·	·	·	-17	·
COc1nsnc1NS(=O)(=O)c1ccc(NC(=S)NC(=O)c2sc3cc(F)ccc3c2Cl)cc1	·	·	·	·	102*	·
CCOC(=O)c1ccc(N2NC(=O)/C(=C/c3cc(OC)c(O)c(OC)c3)C2=O)cc1	·	·	·	·	89*	·
O=c1/c(=C\c2cn[nH]c2-c2ccccc2)sc2nc3ccccc3n12	·	·	·	·	50*	·
O=C(CSc1nc2sc3c(c2c(=O)[nH]1)CCc1ccccc1-3)c1ccc(Cl)cc1	·	·	·	·	4	·
O=[N+]([O-])c1ccc(N2CCN(c3nc4ccc([N+](=O)[O-])cc4s3)CC2)cc1	·	·	·	·	-12	·
O=C1C(Cl)=C/C(=N\S(=O)(=O)c2ccc(Cl)cc2)C(Cl)=C1Cl	·	·	·	·	5	·
COc1ccc(CN=C(Nc2ccccc2)SC2CC(=O)N(c3cccc(Cl)c3)C2=O)cc1 (stereo not drawn)	·	·	·	·	-11	·
CN(C)Cc1c(O)c[n+]([O-])c2ccccc12	·	·	·	·	103*	·
Cc1cccc(OCC(=O)N/N=C/c2cc([N+](=O)[O-])cc(Br)c2O)c1	·	·	·	·	3	·
COc1ccc(CCC(=O)Nc2sc3c(c2C(N)=O)CCCCC3)cc1	·	·	·	·	-7	·
Cc1ccc(C)n1-c1cc(C(=O)O)cc(C(=O)O)c1	·	i	·	·	101*	·
O=S(=O)(c1ccccc1)N1CCN(Cc2ccncc2)CC1	·	·	·	·	-13	·
Oc1cccc(Nc2nc(-c3ccccn3)cs2)c1	·	·	·	·	0	·
O=C1C=C(NNC(=O)c2ccncc2)CC(c2ccco2)C1 (stereo not drawn)	·	·	·	·	4	·
CC(=O)c1ccc(N2C(=O)c3ccc(Oc4ccc5c(c4)C(=O)N(c4ccc(C(C)=O)cc4)C5=O)cc3C2=O)cc1	·	·	·	·	6	·
SMILES	Cdc25B block	BAP1 block	TNAP act DEA	Ec RNAP inh	HePTP inh	DUSP1 inh
COC(=O)C1=C(C)N=c2s/c(=C/c3ccc(Cl)cc3)c(=O)n2C1c1ccccc1 (stereo not drawn)	·	·	·	·	-12	·
O=C1C(Cl)=CC(=NS(=O)(=O)c2ccccc2)C=C1Cl	·	·	·	·	87*	·
Cn1cccc1/C=C1/C(=O)NC(=S)N(c2cccc(Cl)c2)C1=O	·	·	·	·	101*	·
CC(=O)C1=C(C)NC(SCC(=O)c2ccc(F)cc2)=C(C#N)C1c1ccco1 (stereo not drawn)	3	i	0.9	5	0	13
Cc1nn(-c2ccccc2)c(C)c1NC(=O)c1cccs1	-13	i	0.9	-8	-4	0
CC(C)c1ccc(N2C(=O)NC(=O)/C(=C/c3ccc(Br)o3)C2=O)cc1	·	·	·	·	102*	·
CNc1ccc2c(O)cc(S(=O)(=O)O)cc2c1	·	·	·	·	54*	·
COc1ccc(OC)c(N2C(=O)CC(Cc3cc(C)cc(C)c3)C2=O)c1 (stereo not drawn)	·	·	·	·	97*	·
CC(C)(C)c1cc(CCC(=O)NNC(=O)c2ccccc2)cc(C(C)(C)C)c1O	·	·	·	·	56*	·
O=C(O)c1ccc(NC(=O)c2ccc3c(c2)C(=O)N(c2ccc([N+](=O)[O-])cc2)C3=O)cc1	·	·	·	·	59*	·
Cc1ccc2nc(NNC(=O)CCC(=O)O)nc(-c3ccccc3)c2c1	·	·	·	·	11	·
CC1C(c2ccccc2)=[N+]([O-])C(C)(c2cccs2)N1O (stereo not drawn)	·	·	·	·	-4	·
CC(C)(C)c1ccc(S(=O)(=O)NNc2ccccc2)cc1	·	·	·	·	101*	·
O=C1N=c2ccccc2=C1c1[nH]c(=S)[nH]c1O	·	·	·	·	-19	·
